Test results published in article PMC5540273 (PLoS ONE, 2017).

Tests used:
Conditions in all cases: concentration: 1 μM, replicates: in singlicate; n = 1
[1] = system: MAP3K15
[2] = system: MAP3K1
[3] = system: MAP3K2
[4] = system: MAP3K3
[5] = system: MAP3K4
[6] = system: MAP4K2
[7] = system: MAP4K3
[8] = system: MAP4K4
[9] = system: MAP4K5
[10] = system: MAPKAPK2
[11] = system: MAPKAPK5
[12] = system: MARK1
[13] = system: MARK2
[14] = system: MARK3
[15] = system: MARK4
[16] = system: MAST1
[17] = system: T1, MEK1
T1 construct: gene MAP2K1

[18] = system: T2, MEK2
T2 construct: gene MAP2K2

[19] = system: T3, MEK3
T3 construct: gene MAP2K3

[20] = system: T4, MEK4
T4 construct: gene MAP2K4
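Also: KINOMEscan kinase panel screen.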

CC(C)(C)c1ccc(C(=O)Nc2cn3cc(-n4ccnc4)ccc3n2)cc1
%Inh [1]: 68%
%Inh [2]: 12%
%Inh [3]: 17%
%Inh [4]: 0%
%Inh [5]: 15%
%Inh [6]: 30%
%Inh [7]: 0%
%Inh [8]: 6%
%Inh [9]: 0%
%Inh [10]: 0%
%Inh [11]: 0%
%Inh [12]: 0%
%Inh [13]: 3%
%Inh [14]: 0%
%Inh [15]: 0%
%Inh [16]: 38%
%Inh [17]: 5%
%Inh [18]: 6%
%Inh [19]: 0%
%Inh [20]: 38%

NCCC(NC(=O)c1cc(Br)c(-c2ccnc3[nH]ccc23)s1)c1ccccc1.O=C(O)C(F)(F)F.O=C(O)C(F)(F)F (stereo not shown) [GSK1307810]
%Inh [1]: 65%
%Inh [2]: 16%
%Inh [3]: 38%
%Inh [4]: 2%
%Inh [5]: 0%
%Inh [6]: 23%
%Inh [7]: 15%
%Inh [8]: 45%
%Inh [9]: 0%
%Inh [10]: 0%
%Inh [11]: 0%
%Inh [12]: 7%
%Inh [13]: 26%
%Inh [14]: 0%
%Inh [15]: 11%
%Inh [16]: 15%
%Inh [17]: 0%
%Inh [18]: 0%
%Inh [19]: 93.7%
%Inh [20]: 52%

Nc1ncc(-c2cn[nH]c2)c2scc(-c3ccc4c(c3)CCN4C(=O)Cc3ccccc3)c12 [GSK2593067]
%Inh [1]: 22%
%Inh [2]: 24%
%Inh [3]: 91%
%Inh [4]: 79%
%Inh [5]: 86%
%Inh [6]: 87%
%Inh [7]: 98.9%
%Inh [8]: 27%
%Inh [9]: 99.6%
%Inh [10]: 0%
%Inh [11]: 0%
%Inh [12]: 0%
%Inh [13]: 7%
%Inh [14]: 0%
%Inh [15]: 7%
%Inh [16]: 0%
%Inh [17]: 0%
%Inh [18]: 0%
%Inh [19]: 0%
%Inh [20]: 60%

N#Cc1cnc2cc(-c3cnc(CNCCN4CCOCC4)s3)ccc2c1Nc1ccc(Oc2ccccc2)cc1 [GW664114]
%Inh [1]: 0%
%Inh [2]: 19%
%Inh [3]: 65%
%Inh [4]: 86%
%Inh [5]: 99.2%
%Inh [6]: 71%
%Inh [7]: 98.9%
%Inh [8]: 98.1%
%Inh [9]: 99.6%
%Inh [10]: 14%
%Inh [11]: 0%
%Inh [12]: 35%
%Inh [13]: 0%
%Inh [14]: 9%
%Inh [15]: 5%
%Inh [16]: 0%
%Inh [17]: 100%
%Inh [18]: 100%
%Inh [19]: 9%
%Inh [20]: 80%

Cc1cccc(Nc2nc(N[C@H]3CCCC[C@H]3N)ncc2C(N)=O)c1.Cl [GSK986310]
%Inh [1]: 16%
%Inh [2]: 17%
%Inh [3]: 84%
%Inh [4]: 71%
%Inh [5]: 0%
%Inh [6]: 98.4%
%Inh [7]: 31%
%Inh [8]: 74%
%Inh [9]: 34%
%Inh [10]: 19%
%Inh [11]: 0%
%Inh [12]: 5%
%Inh [13]: 37%
%Inh [14]: 0%
%Inh [15]: 13%
%Inh [16]: 0%
%Inh [17]: 8%
%Inh [18]: 19%
%Inh [19]: 88%
%Inh [20]: 69%

Cc1ccc(-c2ccc3occ(-c4ccc(S(C)=O)cc4)c3c2)nn1 (stereo not shown)
%Inh [1]: 0%
%Inh [2]: 0%
%Inh [3]: 0%
%Inh [4]: 0%
%Inh [5]: 0%
%Inh [6]: 0%
%Inh [7]: 0%
%Inh [8]: 0%
%Inh [9]: 0%
%Inh [10]: 0%
%Inh [11]: 0%
%Inh [12]: 0%
%Inh [13]: 14%
%Inh [14]: 16%
%Inh [15]: 4%
%Inh [16]: 0%
%Inh [17]: 0%
%Inh [18]: 4%
%Inh [19]: 0%
%Inh [20]: 0%

CN(C)CCOc1ccc(-c2cc(-c3ccc(Cl)c(O)c3)c(-c3ccncc3)[nH]2)cc1.Cl.Cl [SB-684387]
%Inh [1]: 50%
%Inh [2]: 0%
%Inh [3]: 0%
%Inh [4]: 0%
%Inh [5]: 17%
%Inh [6]: 27%
%Inh [7]: 0%
%Inh [8]: 22%
%Inh [9]: 3%
%Inh [10]: 12%
%Inh [11]: 29%
%Inh [12]: 0%
%Inh [13]: 14%
%Inh [14]: 14%
%Inh [15]: 0%
%Inh [16]: 52%
%Inh [17]: 0%
%Inh [18]: 35%
%Inh [19]: 5%
%Inh [20]: 10%

O=C(Nc1n[nH]c2cc(-c3cccs3)ccc12)C1CC1 [SB-731284]
%Inh [1]: 57%
%Inh [2]: 52%
%Inh [3]: 34%
%Inh [4]: 44%
%Inh [5]: 0%
%Inh [6]: 9%
%Inh [7]: 0%
%Inh [8]: 13%
%Inh [9]: 0%
%Inh [10]: 0%
%Inh [11]: 4%
%Inh [12]: 47%
%Inh [13]: 21%
%Inh [14]: 0%
%Inh [15]: 35%
%Inh [16]: 6%
%Inh [17]: 47%
%Inh [18]: 24%
%Inh [19]: 51%
%Inh [20]: 46%

Cc1nn2c(=O)cc(N3CCO[C@H](C)C3)nc2n1Cc1cccc(Cl)c1Cl [GSK2373693]
%Inh [1]: 22%
%Inh [2]: 66%
%Inh [3]: 7%
%Inh [4]: 0%
%Inh [5]: 4%
%Inh [6]: 0%
%Inh [7]: 4%
%Inh [8]: 17%
%Inh [9]: 10%
%Inh [10]: 12%
%Inh [11]: 0%
%Inh [12]: 0%
%Inh [13]: 0%
%Inh [14]: 0%
%Inh [15]: 0%
%Inh [16]: 0%
%Inh [17]: 0%
%Inh [18]: 0%
%Inh [19]: 10%
%Inh [20]: 27%

Fc1cc(Cl)ccc1Nc1ccnc2cc(-c3ccc(CN4CCSCC4)o3)ccc12 [GW560106]
%Inh [1]: 0%
%Inh [2]: 6%
%Inh [3]: 0%
%Inh [4]: 0%
%Inh [5]: 0%
%Inh [6]: 0%
%Inh [7]: 8%
%Inh [8]: 40%
%Inh [9]: 50%
%Inh [10]: 5%
%Inh [11]: 0%
%Inh [12]: 5%
%Inh [13]: 0%
%Inh [14]: 0%
%Inh [15]: 21%
%Inh [16]: 34%
%Inh [17]: 53%
%Inh [18]: 35%
%Inh [19]: 0%
%Inh [20]: 3%

Cn1cc(-c2ccc3c(c2)CCN3C(=O)Cc2cc(F)cc(F)c2F)c2c(N)ncnc21 [GSK2634140]
%Inh [1]: 7%
%Inh [2]: 10%
%Inh [3]: 87%
%Inh [4]: 50%
%Inh [5]: 80%
%Inh [6]: 0%
%Inh [7]: 78%
%Inh [8]: 0%
%Inh [9]: 81%
%Inh [10]: 7%
%Inh [11]: 0%
%Inh [12]: 0%
%Inh [13]: 0%
%Inh [14]: 0%
%Inh [15]: 0%
%Inh [16]: 0%
%Inh [17]: 0%
%Inh [18]: 0%
%Inh [19]: 0%
%Inh [20]: 37%

Cn1cc(-c2cnc(N)c3c(-c4ccc5c(c4)CCN5C(=O)Cc4ccccc4)csc23)cn1 [GSK2593074]
%Inh [1]: 35%
%Inh [2]: 4%
%Inh [3]: 75%
%Inh [4]: 64%
%Inh [5]: 82%
%Inh [6]: 36%
%Inh [7]: 97.6%
%Inh [8]: 0%
%Inh [9]: 98.8%
%Inh [10]: 0%
%Inh [11]: 0%
%Inh [12]: 0%
%Inh [13]: 5%
%Inh [14]: 0%
%Inh [15]: 9%
%Inh [16]: 25%
%Inh [17]: 36%
%Inh [18]: 23%
%Inh [19]: 23%
%Inh [20]: 56%

COC(=O)Nc1nc2ccc(Oc3ccc(NC(=O)Nc4cc(C(F)(F)F)ccc4F)cc3)cc2[nH]1.Cl [GW654607]
%Inh [1]: 0%
%Inh [2]: 25%
%Inh [3]: 0%
%Inh [4]: 0%
%Inh [5]: 23%
%Inh [6]: 1%
%Inh [7]: 0%
%Inh [8]: 22%
%Inh [9]: 11%
%Inh [10]: 29%
%Inh [11]: 0%
%Inh [12]: 0%
%Inh [13]: 0%
%Inh [14]: 0%
%Inh [15]: 0%
%Inh [16]: 0%
%Inh [17]: 0%
%Inh [18]: 0%
%Inh [19]: 0%
%Inh [20]: 15%

Cc1cc(-c2c(-c3ccc(F)cc3)ncn2CCCN2CCOCC2)nc(N)n1 [SB-222517]
%Inh [1]: 0%
%Inh [2]: 24%
%Inh [3]: 30%
%Inh [4]: 0%
%Inh [5]: 15%
%Inh [6]: 0%
%Inh [7]: 5%
%Inh [8]: 0%
%Inh [9]: 0%
%Inh [10]: 0%
%Inh [11]: 0%
%Inh [12]: 23%
%Inh [13]: 0%
%Inh [14]: 0%
%Inh [15]: 32%
%Inh [16]: 14%
%Inh [17]: 21%
%Inh [18]: 47%
%Inh [19]: 23%
%Inh [20]: 26%

COc1cccc(CC(=O)N2CCc3cc(-c4cn(C)c5ncnc(N)c45)ccc32)c1 [GSK2608899]
%Inh [1]: 13%
%Inh [2]: 20%
%Inh [3]: 82%
%Inh [4]: 49%
%Inh [5]: 77%
%Inh [6]: 38%
%Inh [7]: 78%
%Inh [8]: 0%
%Inh [9]: 84%
%Inh [10]: 21%
%Inh [11]: 0%
%Inh [12]: 0%
%Inh [13]: 0%
%Inh [14]: 7%
%Inh [15]: 0%
%Inh [16]: 0%
%Inh [17]: 39%
%Inh [18]: 0%
%Inh [19]: 0%
%Inh [20]: 53%

COC(=O)Nc1nc2ccc(Oc3ccc(CC(=O)Nc4cc(C(F)(F)F)ccc4F)cc3)cc2[nH]1 [GW680903]
%Inh [1]: 0%
%Inh [2]: 0%
%Inh [3]: 0%
%Inh [4]: 0%
%Inh [5]: 8%
%Inh [6]: 0%
%Inh [7]: 0%
%Inh [8]: 0%
%Inh [9]: 0%
%Inh [10]: 20%
%Inh [11]: 0%
%Inh [12]: 0%
%Inh [13]: 100%
%Inh [14]: 5%
%Inh [15]: 0%
%Inh [16]: 0%
%Inh [17]: 0%
%Inh [18]: 0%
%Inh [19]: 0%
%Inh [20]: 29%

COc1cc(Nc2ccnc3cc(-c4ccncc4)ccc23)cc(OC)c1OC.Cl [GW494610]
%Inh [1]: 7%
%Inh [2]: 8%
%Inh [3]: 25%
%Inh [4]: 30%
%Inh [5]: 0%
%Inh [6]: 13%
%Inh [7]: 0%
%Inh [8]: 83%
%Inh [9]: 55%
%Inh [10]: 13%
%Inh [11]: 0%
%Inh [12]: 1%
%Inh [13]: 0%
%Inh [14]: 0%
%Inh [15]: 9%
%Inh [16]: 15%
%Inh [17]: 14%
%Inh [18]: 0%
%Inh [19]: 0%
%Inh [20]: 27%
